PubChem BioAssay AID588511 (Johns Hopkins Ion Channel Center, 2011)
Among all 310,000 compounds or so, about 3,600 (1.2%) were called active.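 The calls were made as follows: active = ratio plate-corrected score three or more library SD toward inhibition, starting fluorescence score within five deviations; inactive = the rest.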 The sample as a whole holds a higher share of actives than the screen did.

target: Anoctamin-1 (Mus musculus) (UniProt Q8BHY3); experiment: TMEM16A chloride channel inhibitors, primary screen, cell-based, HTS (AID 588511); conditions: HEK293 TMEM16A/YFP iodide influx fluorescence, ionomycin; at 10 µM;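 as to normalized B-score (activity score, 25-100; higher = stronger inhibition): score derived from kinetic fluorescence span divided by baseline fluorescence per well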
Sequence (Q8BHY3 whole entry, looked up): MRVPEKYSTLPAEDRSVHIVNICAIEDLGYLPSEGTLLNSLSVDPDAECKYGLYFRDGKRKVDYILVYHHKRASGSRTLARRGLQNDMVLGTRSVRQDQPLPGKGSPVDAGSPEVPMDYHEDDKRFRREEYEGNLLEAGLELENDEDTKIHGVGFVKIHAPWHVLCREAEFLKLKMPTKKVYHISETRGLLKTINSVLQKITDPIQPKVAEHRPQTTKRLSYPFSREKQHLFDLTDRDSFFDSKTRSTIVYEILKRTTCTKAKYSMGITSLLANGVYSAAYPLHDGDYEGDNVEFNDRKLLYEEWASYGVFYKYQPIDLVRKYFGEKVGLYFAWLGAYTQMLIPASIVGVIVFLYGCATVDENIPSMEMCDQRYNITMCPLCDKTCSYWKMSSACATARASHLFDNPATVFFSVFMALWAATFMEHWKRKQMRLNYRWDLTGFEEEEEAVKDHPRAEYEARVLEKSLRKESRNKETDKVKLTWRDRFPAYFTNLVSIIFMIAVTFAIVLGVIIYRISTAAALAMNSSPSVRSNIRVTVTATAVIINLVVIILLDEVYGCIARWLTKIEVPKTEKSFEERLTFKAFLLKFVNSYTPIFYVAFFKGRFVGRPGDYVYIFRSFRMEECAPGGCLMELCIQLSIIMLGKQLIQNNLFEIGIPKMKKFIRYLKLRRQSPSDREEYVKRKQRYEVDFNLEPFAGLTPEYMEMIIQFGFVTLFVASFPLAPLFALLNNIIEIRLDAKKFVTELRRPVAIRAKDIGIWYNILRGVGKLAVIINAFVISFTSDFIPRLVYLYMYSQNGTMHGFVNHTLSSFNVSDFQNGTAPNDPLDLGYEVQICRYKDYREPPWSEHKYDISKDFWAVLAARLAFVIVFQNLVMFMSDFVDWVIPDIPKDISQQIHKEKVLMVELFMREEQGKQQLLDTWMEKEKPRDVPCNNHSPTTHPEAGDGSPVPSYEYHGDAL

| Compound | normalized B-score (activity score, 25-100; higher = stronger inhibition) |
| --- | --- |
| CCOC(=O)C1CN(C)CCC1=O (stereo not given) | inactive |
| Nc1ccc(C(=O)N/N=C2/CN3CCC2CC3)cc1 | inactive |
| CCOc1cccc(=NC2CCCCC2)c2c(C)[nH]c(C)c12 | 25 (active) |
| CC1(C)C(c2ccccc2)=NC(c2cccnc2)=[N+]1[O-] | inactive |
| O=c1[nH]c(=O)n(-c2ccccc2)c(O)c1C=NC12CN3CN(CN(C3)C1)C2 | inactive |
| CCCCCn1c(=O)c(C(=O)NCc2ccccc2)c(O)c2ccccc21 | inactive |
| CCCCn1c(=O)c(C(=O)Nc2ccccc2Cl)c(O)c2ccccc21 | inactive |
| COc1ccccc1NC(=O)N1C[C@@H]2C[C@@H](C1)c1cccc(=O)n1C2 | inactive |
| CCCCCCCCCCCCn1ccc(=N)cc1 | 25 (active) |
| O=C(Cn1c(=O)n(CC2CS2)c2ccccc21)N1CCCCC1 (stereo not given) | inactive |
| CCCCCn1c(=O)c(C(=O)NCc2ccccn2)c(O)c2ccccc21 | 25 (active) |
| COc1ccc(-c2nn(CCC#N)cc2C(=O)Nc2ccc(C(C)=O)cc2)cc1 | inactive |
| O=[N+]([O-])c1ccc(C2C3C(c4ccccc4)=NC4(CCCCC4)N32)cc1 (stereo not given) | inactive |
| CCN(CC)C(=O)c1ccc(NC(=O)c2sccc2-c2ccccc2)cc1 | inactive |
| CN(C)S(=O)(=O)c1cc(C(=O)N2CCC(C(=O)O)(c3ccccc3)CC2)ccc1Cl | inactive |
| CCN(CC)C(=O)c1ccc(NC(=O)c2cc(-n3cnnc3)ccc2Cl)cc1 | 100 (active) |
| Cc1ccc(P(=S)(c2ccc(C)o2)N2CCOCC2)o1 | inactive |
| COc1ccc(-n2c(-c3ccccc3)nc3ccccc3c2=O)cc1 | inactive |
| CCN(CC)P(=O)(Oc1cccc(C)c1)N(CC)CC | inactive |
| c1ccc(CCNC2CCCCCC2)cc1 | inactive |
